The source of these data is PubChem BioAssay (EPA / NIEHS).

The structures appear in SMILES notation. Activity calls are given as the source filed them. How the source made its calls: active means hit-call score of the fitted dose curve at least 0.9, where 1 is the maximum; inactive means score below 0.9.

Read-out in test [1]: Human Leukocyte Antigen - DR isotype (HLADR), HLA-DRA (gene 3122)
Description: BSK_BE3C_HLADR: BioMAP Diversity Plus: BE3C Assay for Human Leukocyte Antigen - DR isotype (HLADR) Biomarker Activity (AID 2283032). The conditions noted are these: primary human bronchial epithelial cells; actives raise or lower the signal. In a few lines:
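Signal came from an ELISA for HLA-DR in human bronchial epithelial primary cells harvested 24 h after treatment; gain- and loss-of-signal fitting used DMSO controls as reference.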

Read-out in test [2]: Vascular cell adhesion molecule 1 (VCAM1), VCAM1 (gene 7412)
Description: BSK_4H_VCAM1: BioMAP Diversity Plus: 4H Assay for Vascular cell adhesion molecule 1 (VCAM1) Biomarker Activity (AID 2283033).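 On outcome: cell-surface VCAM-1 protein measured by ELISA.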 The conditions noted are these: primary human endothelial cells (HUVEC); actives raise or lower the signal. In a few lines:
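Endpoint derived from bidirectional fitting against DMSO controls of VCAM-1 ELISA signal in umbilical vein endothelial cells sampled at 24 h following treatment.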

Read-out in test [3]: Interferon-gamma inducible Protein 10 (IP10), CXCL10 (gene 3627)
Description: BSK_BE3C_IP10: BioMAP Diversity Plus: BE3C Assay for Interferon-gamma inducible Protein 10 (IP10) Biomarker Activity (AID 2283034). The note with it: primary human bronchial epithelial cells; actives raise or lower the signal. In a few lines: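 Using primary human bronchial epithelial cultures, the assay captures IP-10 by ELISA one day (24 h) after exposure. Parallel SRB staining of total protein flags overt cytotoxicity. Fits run bidirectionally relative to DMSO.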

Read-out in test [4]: Monokine induced gamma interferon (MIG), CXCL9 (gene 4283)
Description: BSK_BE3C_MIG: BioMAP Diversity Plus: BE3C Assay for Monokine induced gamma interferon (MIG) Biomarker Activity (AID 2283035).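 On outcome: MIG protein measured by ELISA in BE3C cultures after 24 h of dosing.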 The conditions noted are these: primary human bronchial epithelial cells; actives raise or lower the signal. In short, it runs like this: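 MIG level was determined by ELISA after 24 h chemical treatment of primary human bronchial epithelial cells. Values were fitted bidirectionally with DMSO as the negative control and activity baseline.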

Read-out in test [5]: Transforming growth factor beta 1 (TGFb1), TGFB1 (gene 7040)
Description: BSK_BE3C_TGFb1: BioMAP Diversity Plus: BE3C Assay for Transforming growth factor beta 1 (TGFb1) Biomarker Activity (AID 2283036;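 on outcome: TGF-b1 protein level measured by ELISA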). The conditions noted are these: primary human bronchial epithelial cells; actives raise or lower the signal. In a few lines:
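In this human primary bronchial epithelial system, an ELISA quantified TGF-b1 one day after dosing. Endpoint changes in either direction were fitted relative to DMSO.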

Read-out in test [6]: Plasminogen activator inhibitor-1 (PAI1), SERPINE1 (gene 5054)
Description: BSK_BE3C_PAI1: BioMAP Diversity Plus: BE3C Assay for Plasminogen activator inhibitor-1 (PAI1) Biomarker Activity (AID 2283037). The conditions noted are these: primary human bronchial epithelial cells; actives raise or lower the signal. In a few lines: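 PAI-1 biomarker levels in treated human bronchial epithelial cells are determined by ELISA at 24 h. Both increases and decreases relative to DMSO are fitted.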

Read-out in test [7]: urokinase plasminogen activator (uPA), PLAU (gene 5328)
Description: BSK_BE3C_uPA: BioMAP Diversity Plus: BE3C Assay for urokinase plasminogen activator (uPA) Biomarker Activity (AID 2283038).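 On outcome: uPA protein level quantified by ELISA in cell cultures; uPA read one day after compound addition.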 The conditions noted are these: primary human bronchial epithelial cells; actives raise or lower the signal. In a few lines: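 Measured by ELISA: uPA from human primary bronchial epithelial cells 24 h after chemical treatment. Values derive from bidirectional curve fitting with DMSO serving as negative control. Total protein by SRB staining in parallel wells flagged overt cytotoxicity.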

Read-out in test [8]: Urokinase-type plasminogen activator receptor (uPAR), PLAUR (gene 5329)
Description: BSK_BE3C_uPAR: BioMAP Diversity Plus: BE3C Assay for Urokinase-type plasminogen activator receptor (uPAR) Biomarker Activity (AID 2283039).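 On outcome: uPAR protein level measured by ELISA on the cells; cells exposed to compound for one day before measurement.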 The note with it: primary human bronchial epithelial cells; actives raise or lower the signal. In a few lines:
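A uPAR ELISA serves as the readout, taken 24 h after treating primary human bronchial epithelial cells. Responses in either direction are fitted against DMSO, which defines baseline activity.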

Read-out in test [9]: Interleukin-6 (IL6), IL6 (gene 3569)
Description: BSK_CASM3C_IL6: BioMAP Diversity Plus: CASM3C Assay for Interleukin-6 (IL6) Biomarker Activity for (AID 2283040). The note with it: primary human coronary artery smooth muscle cells; actives raise or lower the signal.

Read-out in test [10]: Tissue plasminogen activator (tPA), PLAT (gene 5327)
Description: BSK_BE3C_tPA: BioMAP Diversity Plus: BE3C Assay for Tissue plasminogen activator (tPA) Biomarker Activity (AID 2283041).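 On outcome: tPA level quantified by ELISA one day after compound addition.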 The conditions noted are these: primary human bronchial epithelial cells; actives raise or lower the signal. In a few lines: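 Bidirectional curve fitting relative to DMSO defined activity, with tPA detected by ELISA in chemically treated human bronchial epithelial primary cells at 24 hours.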

Read-out in test [11]: Interleukin-8 (IL8), CXCL8 (gene 3576)
Description: BSK_CASM3C_IL8: BioMAP Diversity Plus: CASM3C Assay for Interleukin-8 (IL8) Biomarker Activity (AID 2283042).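 Further: IL-8 protein level quantified by ELISA.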 The conditions noted are these: primary human coronary artery smooth muscle cells; actives raise or lower the signal.

Read-out in test [12]: Human Leukocyte Antigen - DR isotype (HLADR), HLA-DRA (gene 3122)
Description: BSK_CASM3C_HLADR: BioMAP Diversity Plus: CASM3C Assay for Human Leukocyte Antigen - DR isotype (HLADR) Biomarker Activity (AID 2283043).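 Further: cell-surface HLA-DR protein level quantified by ELISA.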 The conditions noted are these: primary human coronary artery smooth muscle cells; actives raise or lower the signal.

Read-out in test [13]: Macrophage colony-stimulating factor (MCSF), CSF1 (gene 1435)
Description: BSK_CASM3C_MCSF: BioMAP Diversity Plus: CASM3C Assay for Macrophage colony-stimulating factor (MCSF) Biomarker Activity (AID 2283044).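 Further: M-CSF protein amount quantified by ELISA after 24 h exposure.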 The note with it: primary human coronary artery smooth muscle cells; actives raise or lower the signal.

Read-out in test [14]: Low-density lipoprotein receptor (LDLR), LDLR (gene 3949)
Description: BSK_CASM3C_LDLR: BioMAP Diversity Plus: CASM3C Assay for Low-density lipoprotein receptor (LDLR) Biomarker Activity (AID 2283045).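 Further: LDLR protein level on the cell surface quantified by ELISA.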 The note with it: primary human coronary artery smooth muscle cells; actives raise or lower the signal.

Read-out in test [15]: Monocyte Chemoattractant Protein-1 (MCP1), CCL2 (gene 6347)
Description: BSK_CASM3C_MCP1: BioMAP Diversity Plus: CASM3C Assay for Monocyte Chemoattractant Protein-1 (MCP1) Biomarker Activity (AID 2283046).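 Further: MCP-1 level quantified by ELISA 24 h after dosing.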 The conditions noted are these: primary human coronary artery smooth muscle cells; actives raise or lower the signal.

Test [16] in a line: BSK_CASM3C_Proliferation: Cell Proliferation Assessment in the BioMAP Diversity Plus: CASM3C Assay (AID 2283047).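 Further: sulforhodamine B total protein stain as relative cell number at 560 nm; sub-confluent cells exposed 48 h before staining; fitted both ways against DMSO so gain or loss of cell number.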 The conditions noted are these: primary human coronary artery smooth muscle cells.
Read-out in test [17]: Monokine induced gamma interferon (MIG), CXCL9 (gene 4283)
Description: BSK_CASM3C_MIG: BioMAP Diversity Plus: CASM3C Assay for Monokine induced gamma interferon (MIG) Biomarker Activity (AID 2283048).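 Further: MIG protein level measured by ELISA.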 The note with it: primary human coronary artery smooth muscle cells; actives raise or lower the signal.

Read-out in test [18]: serum amyloid A (SAA), SAA1 (gene 6288)
Description: BSK_CASM3C_SAA: BioMAP Diversity Plus: CASM3C Assay for serum amyloid A (SAA) Biomarker Activity (AID 2283049).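 Further: SAA protein level quantified by ELISA.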 The conditions noted are these: primary human coronary artery smooth muscle cells; actives raise or lower the signal.

A short description of test [19]: BSK_CASM3C_SRB: Viability Assessment in the BioMAP Diversity Plus: CASM3C Assay (AID 2283050).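 Further: cells exposed to compound for 24 h.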 The note with it: primary human coronary artery smooth muscle cells.
Read-out in test [20]: Thrombomodulin, THBD (gene 7056)
Description: BSK_CASM3C_Thrombomodulin: BioMAP Diversity Plus: CASM3C Assay for Thrombomodulin Biomarker Activity (AID 2283051).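 Further: thrombomodulin protein level measured by ELISA 24 h after dosing.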 The note with it: primary human coronary artery smooth muscle cells; actives raise or lower the signal.

As to `C[C@]12C=CC3=C4CCC(=O)C=C4CC[C@H]3[C@@H]1CC[C@@H]2O`, the result in [1], in test [2], in test [4], in test [5], in test [6] and in test [7] was inactive. The outcome in test [8], in test [11], in [12], in test [13], in [14] and in test [15] was inactive. For the same compound, the result in test [16], in test [17], in [18], in [19] and in test [20] was inactive. The results for the AC50 in test [3], in [9] and in [10] were 29.2 µM (active), 13 µM (active) and 3.97 µM (active), respectively.
Consider `CCCCCOC(=O)c1ccccc1C(=O)OCCCCC`, for which the outcome in test [1], in test [3], in test [4], in test [5], in test [6] and in test [7] was inactive. For the same compound, the result in test [8], in [9], in test [10], in test [11], in test [12] and in [13] was inactive. In addition, the result in test [14], in [15], in test [16], in [17], in test [18] and in [19] was inactive. Besides, the concentration at half-maximal activity (AC50) was 18.5 µM (active) in test [2] and 15.6 µM (active) in test [20].
With `Nc1ccc([N+](=O)[O-])cc1`, the outcome in [1], in [2], in test [3], in [4], in test [5] and in test [6] was inactive. For the same compound, the result in [7], in test [8], in test [9], in test [10], in [11] and in [12] was inactive. The result in test [13], in test [14], in [15], in [16], in test [17] and in test [18] was inactive. In addition, the outcome in test [19] and in [20] was inactive.
As for `[Cl-].[Cl-].[Hg+2]`, the AC50 in test [1] was 30.2 µM (active); in test [2], 29.7 µM (active); in [3], 34.9 µM (active); in test [4], 36.5 µM (active); in [5], 30.9 µM (active); in [6] it was 30.9 µM (active). In addition, the AC50 in test [7] is 31.6 µM (active); in test [8], 31.5 µM (active); in test [9], 31.9 µM (active); in test [10] it was 31.8 µM (active); in test [11], 35.5 µM (active); in test [12], 25.4 µM (active). In addition, the AC50 is 26.5 µM (active) in [13]; 34.8 µM (active) in test [14]; 33.5 µM (active) in test [15]; 29.3 µM (active) in test [16]; 33.9 µM (active) in [17]; 30.6 µM (active) in test [18]. The figures for the AC50 in test [19] and in test [20] were 36.6 µM (active) and 5.21 µM (active), respectively.
With `CNC(=O)Oc1cccc2c1OC(C)(C)C2`, the result in [1], in test [2], in test [3], in [4], in test [5] and in test [6] was inactive. In addition, the result in [7], in test [8], in [9], in [10], in test [11] and in [12] was inactive. In addition, the result in [13], in test [14], in [15], in [16], in test [17] and in test [18] was inactive. In addition, the outcome in test [19] and in test [20] was inactive.
Consider `O=C1CCCO1`, for which the result in [1], in [2], in test [3], in test [4], in test [5] and in [6] was inactive. Also, the outcome in test [7], in [8], in test [9], in [10], in test [11] and in test [12] was inactive. The result in test [13], in test [14], in test [15], in test [16], in [17] and in test [18] was inactive. Further, the result in test [19] and in [20] was inactive.
